Source: PubChem BioAssay (National Center for Advancing Translational Sciences (NCATS))
Only some compounds are listed: those with a hit (about 10% of all), similar ones and a draw of the others.
HP1b chromo inh = HTS for Inhibitors of HP1-beta Chromodomain Interactions with Methylated Histone Tails; Potency, µM (titrated, usually from 114 µM), for the others: top-dose activity change, negative = inhibition, most hits filed as inhibitors; hit rate 0.56% among 390,000; AlphaScreen HP1-beta / biotin-H3K9me3 peptide binding; also: potency is read from the fitted curve at half-maximal effect; nearly all actives have a fitted effect of over 70% in size
Target sequence (P83916 whole entry, looked up): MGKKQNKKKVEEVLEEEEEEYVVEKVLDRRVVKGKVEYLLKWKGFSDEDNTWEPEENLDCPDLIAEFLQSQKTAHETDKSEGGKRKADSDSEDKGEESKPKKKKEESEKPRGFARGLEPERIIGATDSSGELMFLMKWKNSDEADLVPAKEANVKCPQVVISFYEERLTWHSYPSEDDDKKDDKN
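HP1-beta protein (50 nM final) preincubated 30 min at room temperature with biotinylated H3(1-18)K9me3 peptide (50 nM) in PBS pH 7.4, 0.01% Tween-20, then compound added for 30 min. AlphaScreen streptavidin donor/nickel chelate acceptor beads (10 ug/mL final), 30 min dark, luminescence read.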
CtBP-E1A blk = qHTS Assay for Inhibitors of the CtBP/E1A Interaction; CtBP / adenovirus E1A interaction (AlphaScreen); AlphaScreen GST-E1A/His-CtBP binding, 1536-well; active compounds read low; activity change, % (test concentration not listed); hit rate 0.49% among 340,000; in the data active = activity change below about -65%; inconclusive = mostly about -30% to -63%; also: % is scaled to controls: 0 for no effect and ±100 for the full control effect
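AlphaScreen with 125 nM GST-E1A and 125 nM His-CtBP (5X stocks) in Tris pH 8.0, 300 mM NaCl, BSA, Tween 20, TCEP. Compounds preincubated 2 h at 37 deg C, then glutathione donor/nickel acceptor beads added for 1 h at 37 deg C in dark.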
Six1-Eya2 inh = qHTS Assay for Inhibitors of the Six1/Eya2 Interaction; Homeobox protein SIX1 (Homo sapiens) + Protein phosphatase EYA2 (Homo sapiens), …; AlphaScreen GST-Six1/His-Eya2 binding, biochemical; active compounds read low; activity change, % (concentration not given with the values); hit rate 0.56% among 360,000; in the data active = activity change below about -65%; inconclusive = mostly about -30% to -63%; also: % is scaled to controls: 0 for no effect and ±100 for the full control effect
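Six1/Eya2 binding was read as AlphaScreen signal after compounds were pinned into GST-Six1 plus His-tagged Eya2 (5X stock 250/500 nM) in pH 8.0 Tris/NaCl/TCEP buffer, beads added, then incubated 1 h, 37 C, dark.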
BAZ2B block = qHTS Assay for Inhibitors of BAZ2B; hit rate 4.4% among 360,000; Bromodomain adjacent to zinc finger domain protein 2B (Homo sapiens), Q9UIF8; Potency, µM (doses to about 114 µM), for inactives: at the highest dose activity change, negative = inhibition, hits mostly inhibitors; AlphaScreen BAZ2B-H3K14Ac peptide displacement; AID 504333, 2011; also: potency is read from the fitted curve at half-maximal effect; % is scaled to controls: 0 for no effect and ±100 for the full control effect; nearly all actives have a fitted effect of over 60% in size
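BAZ2B (50 nM) with biotin-H3(5-23)K14Ac peptide (50 nM) in PBS pH 7.4, 0.01% Tween-20, preformed 30 min, then compound 30 min at room temperature; top concentration 110uM. AlphaScreen streptavidin donor/nickel chelate acceptor beads (10 ug/mL final), 20 min dark, signal read.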
G9a inh = qHTS Assay for Inhibitors of Histone Lysine Methyltransferase G9a | Histone-lysine N-methyltransferase EHMT2 (Homo sapiens), Q96KQ7 | G9a H3K9 monomethylation, AlphaScreen, 2 h | Potency, µM (titrated, usually from 102 µM), for inactives: top-dose activity, negative = inhibition, hits mostly inhibitors | hit rate 8.8% among 350,000 | AID 504332, 2011; also: potency is read from the fitted curve at half-maximal effect; % is scaled to controls: 0 for no effect and ±100 for the full control effect; nearly all actives have a fitted effect of over 75% in size
Target sequence (Q96KQ7 913-1193 limits assumed): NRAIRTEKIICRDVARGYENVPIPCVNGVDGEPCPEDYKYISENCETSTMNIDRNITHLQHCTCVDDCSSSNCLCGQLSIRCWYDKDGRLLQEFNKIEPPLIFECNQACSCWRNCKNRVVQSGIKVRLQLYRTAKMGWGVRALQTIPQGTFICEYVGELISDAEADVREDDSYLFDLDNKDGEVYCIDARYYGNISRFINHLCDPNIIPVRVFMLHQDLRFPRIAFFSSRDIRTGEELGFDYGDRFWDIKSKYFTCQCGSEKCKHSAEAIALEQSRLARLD
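Signal arises when biotinylated H3K9 peptide, once monomethylated, bridges streptavidin donor and antibody-captured acceptor beads. Enzyme at 20 nM was preincubated 15 min with test compounds; peptide 500 nM and SAM 20 uM then reacted for 2 h.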
JMJD2A Tudor = qHTS Assay for Inhibitors of JMJD2A-Tudor Domain; Lysine-specific demethylase 4A (Homo sapiens), O75164; AlphaScreen JMJD2A-Tudor / H3K4me3 peptide binding; Potency, µM (highest dose often 114 µM), without a hit: top-dose activity change, negative = inhibition, usual class: inhibitors; hit rate 4.4% among 390,000; AID 504339, 2011; also: potency is read from the fitted curve at half-maximal effect; % is scaled to controls: 0 for no effect and ±100 for the full control effect; nearly all actives have a fitted effect of over 50% in size
* hit, by the source's call; u = inconclusive; x = not tested or not shown; ! = not active in a repeat; [ ] = another dose, or the depositor's remark. Unless noted, calls follow the shape of the dose curve; as a rule, active = well fitted inhibition curve with a large enough effect; inconclusive = small, poorly fitted or top-dose-only effect; inactive = no such curve, though single readings can be large or run the other way.

SMILES | HP1b chromo inh | CtBP-E1A blk | Six1-Eya2 inh | BAZ2B block | G9a inh | JMJD2A Tudor
CCC(=O)OCCCCCCOc1ccc(C(=O)O)cc1 | 19% | 2 | 3 | -5% | 12%[59 µM] | -12%
COc1ccccc1Nc1ncc2c(n1)CCN(CC(C)C)C2 | 11% | x | x | -14% | 7%[59 µM] | -14%
S=c1nc(-c2cc(Cl)ccc2Cl)[nH][nH]1 | u | -2 | -1 | -23% | 1.6µM* | 5µM*
CC(C)Cn1cnc2c(c(-c3ccccc3)c(-c3ccccc3)n2Cc2ccco2)c1=N | -16% | -15 | -17 | u | u | u
S=c1[nH]nc(-c2ccc(Br)cc2)n1-c1ccc2c(c1)OCCO2 | 9% | 3 | -7 | u | 1.6µM* | 71µM*
O=C(CN1CC(=O)Nc2ccccc21)Nc1ccc(F)c(F)c1 | 51% | -8 | -6 | -1% | 8.9µM* | -5%
COc1ccc2cc3c(N)nn(C(=O)c4ccc(OC)c(OC)c4)c3nc2c1 | 27% | x | x | 79µM* | u | -27%
O=C(c1coc(=O)c(Br)c1)N1CCCc2ccccc21 | -34% | -18 | u | 22µM* | 18µM* | 40µM*
CSc1ncc(Cl)c(C(=O)N(Cc2ccc(C(C)C)cc2)C2CCS(=O)(=O)C2)n1 (stereo not given) | 15% | x | x | -10% | -24%[59 µM] | -26%
COc1ccc(Nc2sc(C(=O)c3ccc(Cl)cc3)c(N)c2C(=O)Nc2ccccc2OC)cc1 | -18% | -17 | -26 | u | u | u
CC(C)(C)C(=O)NC(=S)Nc1sc2c(c1C(N)=O)CCC2 | u | -5 | -9 | -14% | 5.6µM* | -14%
COC(=O)c1c(C)sc(-c2c(-c3ccc4c(c3)OCCO4)[nH]c3[nH]c(=O)[nH]c(=O)c23)c1O | u | x | x | 35µM* | 14µM* | 50µM*
O=C1C2=C(NC(=S)NC2c2ccc(Cl)cc2)NC(c2ccc(Cl)cc2)N1c1ccc(Cl)cc1 (stereo not given) | 18% | 1 | -4 | u | 50µM* | u
CN(C)CCCN(C(=O)c1ccc([N+](=O)[O-])o1)c1nc2cc3c(cc2s1)OCO3 | 0% | -16 | -13 | -33% | 56µM* | -30%
Cc1ccc(C)c(N2CCN(C(=O)CS(=O)(=O)c3cccc4nsnc34)CC2)c1 | 3%[57 µM] | x | x | u | 2%[59 µM] | -33%
Oc1ccc(OCc2ccccc2)cc1 | x | x | x | x | 2%[21.5 µM] | x
CC(C)(C)c1ccc(-c2csc(NNC3=NCCCCC3)n2)cc1 | u | -6 | -10 | u | 13µM* | u
CN(C)c1ncnc2c1NC1=C(S2)C(=NCCCC(=O)O)CC(C)(C)C1 | 30% | 3 | -8 | u | u | -18%
CCC(NC(=O)Nc1nccs1)(C(F)(F)F)C(F)(F)F | 14% | 0 | 5 | 10% | u | -5%
O=C(NCc1ccccc1Cl)c1ccc2c(c1)NC(=O)C(CS(=O)(=O)Cc1ccc(F)cc1Cl)N2 (stereo not given) | -13% | x | x | -17% | u | -16%
Cc1ccc(C(=O)Nc2cccc(C(=O)NC3CCCC3)c2)cc1 | 29% | 4 | -9 | -1% | 70% | 4%
Cc1ccc(/C=C/C(=O)c2ccccc(=O)c2O)cc1C | u | -1 | -16 | 71µM* | 28µM* | 79µM*
CCc1c(C)sc(NC(=O)CC#N)c1C#N | -4% | -67* | u | -31% | -27%[2.33 µM] | u
Cc1ccc(OCCOCCN(C)C)c(Cl)c1 | u | 4 | 6 | 79µM* | 8.9µM* | 40µM*
Cc1cccc(N(CC(=O)O)CC(=O)O)c1 | 1% | 0 | 0 | -31% | 11µM* | -35%
SMILES | HP1b chromo inh | CtBP-E1A blk | Six1-Eya2 inh | BAZ2B block | G9a inh | JMJD2A Tudor
CCn1c(SCC(=O)N2c3ccccc3Sc3ccccc32)nnc1-c1ccco1 | -7% | 0 | -17 | u | 6.3µM* | u
CC(=O)N1CCc2c(sc3c2c(=O)n(-c2ccccc2C)c(=O)n3CC(=O)Nc2ccccc2)C1 | 2% | x | x | -1% | -2%[59 µM] | -22%
COc1cccc(C(=O)NN2CCOCC2)c1 | 24% | x | -4 | x | x | -4%
COc1cccc(CNC(=O)c2ccncc2)c1 | 33% | -1 | -1 | 12% | x | -5%
COc1ccc(NC(=O)C(c2ccccc2)c2ccccc2)cn1 | 48% | 7 | -1 | -20% | -3% | -1%
O=S(=O)(NCCNC/C=C/c1ccc(Br)cc1)c1cccc2cnccc12 | x | x | x | x | 50µM*! | x
C/C(=N\O)C1(C)N(O)C(C)(C)C(c2ccco2)=[N+]1[O-] (stereo not given) | 43% | 1 | 0 | -2% | 41%[59 µM] | -5%
COC(=O)[C@@]12C[C@@H](CC(=O)NCc3ccc(OC)c(OC)c3)C(=O)N(Cc3ccc4c(c3)OCO4)C1=CCC(C)(C)C2 | x | -5 | -17 | x | x | x
Oc1ccccc1N1CCN(c2ncnc3scc(-c4ccccc4)c23)CC1 | -24% | -5 | -7 | -25% | u | u
COc1ccccc1CNc1nc2ccc(C)cc2n2nnnc12 | 31% | x | x | -5% | -8%[59 µM] | -9%
Cc1c(NC(=O)COC(=O)Cc2ccc(F)cc2)c(=O)n(-c2ccccc2)n1C | 4% | -2 | 8 | -4% | 0% | -18%
CN(C)CCN(C(=O)c1cccc(N2C(=O)CCC2=O)c1)c1nc2ccc(Br)cc2s1 | 10% | 7 | 2 | -5% | u | -10%
COc1ccc(S(=O)(=O)N(CC(=O)NC2CC2)C2CCCCC2)cc1Cl | 9% | -3 | -4 | 6% | -48%[12.7 µM] | -8%
COc1ccc(S(=O)(=O)Nc2ccc(S(=O)(=O)Nc3nccs3)cc2)cc1 | 11% | 0 | 14 | -3% | 50µM* | -7%
Cc1cnc(CNc2nc(-c3ccccc3Cl)nc3ccccc23)cn1 | x | x | x | x | 18%[0.501 µM] | x
COc1cc(C(=O)NCC(=O)N/N=C/c2ccc(-c3ccc([N+](=O)[O-])cc3)o2)cc(OC)c1OC | 14% | -5 | -10 | -12% | 45µM* | -13%
Cc1cc(O)ccc1Nc1nc2ccccc2nc1Nc1ccc(O)cc1C | -17% | -28 | -12 | 50µM* | 4.5µM* | 89µM*
Cc1cc(C)n2cc(CSc3nc4ccccc4s3)nc2n1 | 36% | 1 | 1 | -3% | u | -5%
CC(C)NCc1cccc([N+](=O)[O-])c1 | u | 3 | -15 | 56µM* | 2.5µM* | 20µM*
